# Compound activity as filed in PubChem BioAssay.
# PfHsp40 rescue: rescue of yeast from PfHsp40 toxicity, primary screen, S. cerevisiae, ATP luminescence. S. cerevisiae expressing PfHsp40, growth rescue. growth rescue, % at 12.5 µM. 340,000 compounds, 0.68% hits; in the data active = growth rescue above about 28%, passing the limit was not always enough; inconclusive = no clear call, values can overlap the other calls;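 note: yeast W303a lacking pdr1 and pdr3 grown in galactose medium; growth measured after three days at 30 °C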
# BoNT-F LC inh: BoNT/F light chain protease inhibitors, primary screen, biochemical, flow cytometry, MLPCN library; Botulinum neurotoxin type F light chain protease (Clostridium botulinum); inhibition, % at 10 µM; 360,000 compounds, 0.22% hits; AID 588497, 2011; Multiplex microsphere protease cleavage assay; in the data active = inhibition above about 35%, passing the limit was not always enough; inconclusive = no clear call, values can overlap the other calls; note: plate controls were buffer without enzyme for full effect and enzyme alone for no effect
# Anthrax LF inh2: Bacillus anthracis LF protease inhibitors, primary screen, biochemical, multiplex microsphere, MLPCN library | Lethal factor (Bacillus anthracis), P15917 | inhibition, % at 10 µM | AID 588501, 2011 | 360,000 compounds, 0.12% hits | multiplex microsphere protease cleavage assay; note: plate controls were buffer without enzyme for full effect and enzyme alone for no effect
# Target sequence (P15917 whole entry, looked up): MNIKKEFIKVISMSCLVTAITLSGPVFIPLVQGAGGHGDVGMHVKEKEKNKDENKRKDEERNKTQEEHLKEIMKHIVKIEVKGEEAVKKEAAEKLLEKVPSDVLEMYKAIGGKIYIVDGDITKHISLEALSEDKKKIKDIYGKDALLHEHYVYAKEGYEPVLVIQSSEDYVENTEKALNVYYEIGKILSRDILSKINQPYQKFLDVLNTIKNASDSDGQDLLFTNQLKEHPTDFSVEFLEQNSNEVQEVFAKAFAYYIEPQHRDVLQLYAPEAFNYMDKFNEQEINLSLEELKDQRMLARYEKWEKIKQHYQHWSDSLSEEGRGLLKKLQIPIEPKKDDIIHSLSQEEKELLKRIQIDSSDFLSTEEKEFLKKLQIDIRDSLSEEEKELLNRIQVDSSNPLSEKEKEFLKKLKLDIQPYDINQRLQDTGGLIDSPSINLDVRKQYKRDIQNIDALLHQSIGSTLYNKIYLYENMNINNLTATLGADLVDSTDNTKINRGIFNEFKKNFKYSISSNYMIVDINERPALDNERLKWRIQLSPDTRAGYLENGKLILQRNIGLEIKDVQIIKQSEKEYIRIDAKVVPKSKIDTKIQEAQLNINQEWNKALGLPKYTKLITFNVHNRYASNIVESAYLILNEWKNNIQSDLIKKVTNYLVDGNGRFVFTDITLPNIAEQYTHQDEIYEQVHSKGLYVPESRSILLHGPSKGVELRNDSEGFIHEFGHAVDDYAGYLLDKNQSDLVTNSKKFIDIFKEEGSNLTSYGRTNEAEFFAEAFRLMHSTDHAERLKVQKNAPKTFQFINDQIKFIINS
# MazEF act: activators of E. coli MazEF toxin-antitoxin RNase, primary screen, biochemical, fluorescence, uHTS | FAM/BHQ RNA-DNA oligo cleavage fluorescence, 5 h | activation, % at 20 µM | 350,000 compounds, 0.32% hits; in the data active = activation above about 50%
# BoNT A protease: BoNT/A light chain protease inhibitors, primary screen, biochemical, flow cytometry, MLPCN library; inhibition, % at 10 µM; 360,000 compounds, 0.17% hits; Botulinum neurotoxin type A light chain protease (Clostridium botulinum A str. ATCC 3502); multiplex microsphere protease substrate cleavage; AID 588499, 2011; note: plate controls were buffer without enzyme for full effect and enzyme alone for no effect
# Autofluor counter: flagged as autofluorescent in microsphere protease counterscreen; fluorescence intensity (test concentration not listed); compound autofluorescence counterscreen, microsphere flow cytometry; stronger effect = higher value; 360,000 compounds, 3.1% hits; in the data active = fluorescence intensity above about 16000; inconclusive = no clear call, values can overlap the other calls
# * marks the source's active call; other numbers are inactive results; ? = inconclusive; . = not tested or not shown. The list is not random: actives were taken first. Their share in the collection is about 4.3%. Cut-off read from the data, not from the text of the source, unless noted: active = inhibition above about 30%; inconclusive = no clear call, values can overlap the other calls; inactive = below that.
SMILES,PfHsp40 rescue,BoNT-F LC inh,Anthrax LF inh2,MazEF act,BoNT A protease,Autofluor counter
COc1cccc(C(=O)N2CCCN(C)CC2)c1OC,-1,37*,16,12,4,3084
CCN1CCN(CC(=O)N2c3ccccc3CC2C)CC1 (stereo unspecified),-1,-4,0,-12,-3,24267*
CCc1cc2c(COC(=O)c3cccc(NS(C)(=O)=O)c3)cc(=O)oc2cc1O,0,-17,0,9,-1,3606
CN(Cc1ccccc1)C(=O)COC(=O)c1ccc(Cl)cc1N,5,-2,-3,6,0,4349
Cc1ccc2c(c1)c1c3n2CCCN(Cc2ccccc2)C3CCC1 (stereo unspecified),-1,-11,-3,-10,?,16950*
CCCCOc1ccc(C2C3CN(C(=O)OCC)CC=C3C(C#N)=C(N)C2(C#N)C#N)cc1OC (stereo unspecified),-1,-1,1,-8,-1,23656*
Cc1ccc(N2CCN(S(=O)(=O)N(C)C)CC2)cc1C,0,0,-8,2,1,4356
Cc1cc(C)n2nc(C(=O)OCC(=O)Nc3ccc(F)cc3F)nc2n1,0,5,0,8,-1,?
C=CCNc1nc(-c2ccccn2)nnc1-c1ccccc1,354*,-156,-1,2,-12,8106
N#C/C(=C\c1ccccc1)C(=O)Nc1ccccn1,-1,40*,-17,22,-2,3958
O=C(c1ccc(N2CCCCC2)c([N+](=O)[O-])c1)N1CCOCC1,0,1,-3,3,0,16276*
C=CCc1cccc(/C=N/NC(=O)c2ccccc2OC)c1O,50*,-13,-1,-6,-2,2511
CCCN(C(=O)c1c(-c2ccccc2)noc1C)c1c(N)n(Cc2ccccc2)c(=O)[nH]c1=O,0,9,-12,1,0,2925
CC1CN(C(=O)COC(=O)c2ccc(F)cc2Cl)CC(C)O1 (stereo unspecified),0,-27,-16,6,-5,2878
COC(=O)c1cc(OC)c(OC)cc1NC(=S)N1CCCCC1,0,8,2,4,5,20422*
Nc1nc2sc3c(c2c(=O)s1)CCCC3,290*,0,-1,8,1,9336
C#CCOCCOCCOCCNc1nc(N2CCN(C(=O)CCCCCCCCCCNC(=O)Cn3cc(C[C@@H](C)O)nn3)CC2)nc(N2CCN(C(=O)CCCCCCCCCCNC(=O)[C@@H]([C@H](C)CC)n3cc(CCCCCN)nn3)CC2)n1,4,-37,-13,-43,-1,4121
COc1cc(/C=C2/N=C(c3ccccc3F)OC2=O)cc(Cl)c1OS(C)(=O)=O,1,-3,-6,-1,-1,20200*
CCOC(=O)c1c(CC(C)C)csc1NC(=O)COC(=O)c1cc(OC)c(OC)cc1[N+](=O)[O-],0,-4,2,-1,0,2515
Cc1ccc(C(=O)NC2CCCc3ccccc32)o1 (stereo unspecified),-1,0,-5,1,-1,22743*
CCCCCCOc1cccc(N)c1,0,1,-4,4,2,22320*
O=C(NC1(C(F)(F)F)NC(=O)N(c2ccc(F)c(Cl)c2)C1=O)c1ccncc1 (stereo unspecified),1,-2,-4,0,-3,23968*
CC(=O)c1ccc(-c2ccc(C(=O)NCC3CCCO3)o2)cc1 (stereo unspecified),0,0,7,2,1,5082
Cc1cc(NC(=O)CSCC(=O)N(C)Cc2cccc(Cl)c2)no1,0,-4,-1,-1,1,4441
CCCn1c(=O)c2ccccc2n2c(SCc3c(C(=O)OCC)oc4ccccc34)nnc12,0,-1,0,13,1,10290
CCCCCN(C(=O)COC(=O)c1ccc(C)cc1)c1c(N)n(CCCC)c(=O)[nH]c1=O,2,4,-5,3,-1,2958
O=C(CCCOc1ccccc1)N1CCN(C(=O)c2ccco2)CC1,-1,0,1,9,0,23020*
Cc1cc(NC(=O)c2cc(-c3ccco3)on2)n(-c2ccccc2)n1,1,0,-3,20,-1,23364*
COc1cccc(CNC(=O)COC(=O)/C=C/c2ccc(SC)cc2)c1,-1,-4,-4,1,0,5356
